In the library only some 1.2% were active in any assay of this set; here they are far more common.
Anesthetic bind = candidate novel general anesthetic via apoferritin binding; P02791; apoferritin/1-aminoanthracene competitive binding, fluorescence; Potency, µM (titrated, usually from 77.5 µM), for inactives: at the top dose activity change, negative = displacement, usual class: inhibitors; hit rate 0.074% among 350,000; further: on the % scale 0 is the no-effect control and ±100 the full control effect; nearly all actives have a fitted effect of over 20% in size
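Horse-spleen apoferritin (10 uM) was mixed with 50% saturated 1-aminoanthracene in PBS, exposed to compounds for 10 min at room temperature, and read for fluorescence (ex 380 nm, em 535 nm). Competitive displacement was fitted with a four-parameter Hill equation.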
ERG-DNA inh = blocks human ERG Ets domain binding to DNA | P11308 | fluorescence polarization, His-ERG Ets domain / labelled DNA | Potency, µM (doses to about 76.9 µM), inactives show at the highest dose FP activity, negative = inhibition, usual class: inhibitors | hit rate 0.028% among 370,000 | AID 624246; active means well fitted inhibition curve with a large enough effect in the polarisation, with a control signal flat; inconclusive means small, poorly fitted or top-dose-only effect, or effect the other way, or a change in a side signal; inactive means no such curve, though single readings can be large or run the other way; the % refers to the polarisation;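 further: polarization taken with two DNA probes labelled with fluorescein and Texas red; % of control where 0% means no effect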
Target sequence (P11308 whole entry, looked up, the tested form may be a part): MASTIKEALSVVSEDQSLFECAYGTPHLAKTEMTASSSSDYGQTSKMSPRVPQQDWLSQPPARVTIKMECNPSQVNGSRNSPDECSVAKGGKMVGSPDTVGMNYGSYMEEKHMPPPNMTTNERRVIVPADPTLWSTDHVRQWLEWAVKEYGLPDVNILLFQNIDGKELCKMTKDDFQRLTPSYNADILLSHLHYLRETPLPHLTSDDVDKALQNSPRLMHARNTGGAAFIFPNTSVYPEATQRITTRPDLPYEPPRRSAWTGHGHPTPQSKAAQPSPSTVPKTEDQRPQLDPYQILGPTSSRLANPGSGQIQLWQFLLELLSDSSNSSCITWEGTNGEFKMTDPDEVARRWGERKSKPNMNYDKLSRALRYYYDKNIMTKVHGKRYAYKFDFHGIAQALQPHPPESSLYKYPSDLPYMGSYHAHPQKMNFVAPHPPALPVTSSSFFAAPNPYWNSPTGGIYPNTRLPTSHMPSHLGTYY
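His-tagged ERG Ets domain (1 uM in the protein solution; 300mM KCl, 50mM Tris-HCl, 1mM EDTA, 1mM DTT, pH 7.5) received compound, then a probe mix of 5 nM fluorescein-DNA and 100nM Texas-615-DNA. Fluorescence polarization was read for both dyes.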
RGS12 GoLoco inh = blocks human Gai1 binding to RGS12 GoLoco peptide, red readout | P63096 | Gai1:RGS12 GoLoco peptide FP, rhodamine, 10 min | Potency, µM (doses to about 61.6 µM), for inactives: at the top dose activity, negative = inhibition, usual class: inhibitors | hit rate 0.44% among 230,000 | AID 880; active means well fitted inhibition curve with a large enough effect, not every such curve was filed as active; inactive means no such curve, though single readings can be large or run the other way; further: on the % scale 0 is the no-effect control and ±100 the full control effect; nearly all actives have a fitted effect of over 30% in size
BRCA1 expr up = activators of BRCA1 expression; MCF7-BRCA1-FFLuc reporter, luminescence, 48 h; response scale: scaled: vehicle 0%, 10 µM genistein 100%; AID 624202; hit rate 1.1% among 380,000; Potency, µM (series often up to 46.1 µM), for the others: top-dose activation, actives largely listed as activators; further: nearly all actives have a fitted effect of over 80% in size
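Reporter cells (MCF7, BRCA1 promoter-firefly luciferase) received library compounds across a concentration series for 48 h. End-point luminescence was measured and concentration-effect curves derived after normalization.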
* = called active by the depositor; ? = inconclusive; nt = no result shown; ! = not confirmed by another sample; [ ] = dose if it differs, or a comment. Unless noted, the call rests on the fitted dose curve; in most records, active means well fitted curve in the direction sought with a large enough effect; inconclusive means small, poorly fitted or top-dose-only effect, or another doubt; inactive means no such curve, though single readings can be large; an effect the other way counts as inactive or inconclusive. Potency means the concentration at half of the fitted maximal effect.

SMILES | Anesthetic bind | ERG-DNA inh | RGS12 GoLoco inh | BRCA1 expr up
O=C(NN=C1CCCCCCC1)c1ccccn1 | -7% | 3% | nt | 33%
c1ccc(OCc2nc3ccccc3[nH]2)cc1 | -13% | 9% | -3% | ?
Nc1cccc2cccnc12 | nt | nt | nt | 0%
c1ccc2nc(-c3nc4ccccc4[nH]3)ccc2c1 | -2% | -3% | 15% | -36%
Cc1ccc(NC(=O)CCC(=O)c2cccs2)c(Br)c1 | ? | -6% | nt | 6.3µM*
O=C1CN(c2ccccc2)C(=S)N1C(=O)c1ccc(Br)cc1 | -10% | 106% | nt | 3.2µM*
Nc1ccc2oc(-c3ccccc3Cl)cc(=O)c2c1O | ? | 5% | -4%[88.7 µM] | 7.1µM*
O=C(Nc1ccc2c(c1)OCCO2)c1ccc(Cl)c([N+](=O)[O-])c1 | -11% | -5% | 47% | 56%
COc1cccc(NC(=O)Nc2cccs2)c1 | 5% | 11% | 52% | 13µM*
COC(=O)COc1ccc(S(=O)(=O)NCCC2=CCCCC2)cc1 | ? | nt | 1% | -36%
CCNC(=O)Nc1nc2ccccc2s1 | -7% | 5% | -1% | 3.2µM*
Cc1cnc(-c2nnc(N(C)C(=O)C3CCOC3)s2)cn1 (stereo not given) | 4% | 0% | 9% | 7.9µM*
Cc1ccc(C(=O)N2CCCCC2)cc1NC1=C(Cl)C(=O)N(Cc2ccccc2)C1=O | nt | 7% | nt | -90%
Cc1nc(C#N)c(N/N=C/c2cccc(Cl)c2)o1 | -4% | 0% | 3% | 22µM*
CCCCSc1ncc(C(=O)OCC)c(N)n1 | -6% | -7% | -4% | 3.5µM*
CC(C)Nc1oc(-c2cccc3ccccc23)nc1C#N | 305% | nt | -12% | 14µM*
OCCN1CCN(C(c2cccs2)c2ccc3cccnc3c2O)CC1 (stereo not given) | 32µM* | nt | -48% | nt
O=C(/C=C/c1ccc(F)cc1)NC(=S)Nc1ccccc1O | -11% | 3% | nt | 13µM*
O=C(Nc1nc(-c2ccc(Cl)cc2)cs1)C1CCCO1 (stereo not given) | -9% | -1% | 2% | 6.3µM*
O=C(O)c1ccccc1C(=O)c1ccc(Cl)cc1 | -1% | -10% | -1% | 6%
C/C(N)=C(/C#N)C(=O)COC(=O)CC12CC3CC(CC(C3)C1)C2 | 18µM* | 1% | 12% | 0%
c1ccc(-c2ccc(OCCOCCn3cncn3)cc2)cc1 | -4% | -5% | 0% | 7.1µM*
O=C(COc1ccccc1Br)NCc1ccccn1 | -22% | -9% | 2% | 11µM*
O=[N+]([O-])c1ccc(CSc2ncnc3c2ncn3C2OC(CO)C(O)C2O)cc1 (stereo not given) | nt | nt | 8% | nt
O=C(Nc1cccc(O)c1)c1ccc([N+](=O)[O-])cc1Cl | -8% | -5% | 3% | 5µM*
SMILES | Anesthetic bind | ERG-DNA inh | RGS12 GoLoco inh | BRCA1 expr up
CCCCC(=O)Nc1ccc(C2C(=O)c3ccccc3C2=O)cc1 | nt | 11% | nt | 4µM*
Brc1cccc[n+]1CCCC[n+]1ccccc1Br | nt | nt | nt | 0%
Cc1ccc(NC(=O)c2ccc(OC(=O)c3cc4ccccc4o3)cc2)cc1 | -7% | -6% | 1% | 4µM*
O=C(Nc1ccccc1)OCC1CCCN2CCCCC12 (stereo not given) | -10% | 0% | 14% | 8%
Nc1[nH]ncc1N=Nc1ccc(Cl)cc1 | 32µM* | 2% | -7% | 11µM*
CSc1cccc(NC(=O)Nc2ccc(Cl)cc2)c1 | -8% | 11% | 3% | 7.9µM*
CN(C)C(=O)COC(=O)c1ccccc1OCC(=O)Nc1ccc(Br)cc1 | nt | nt | nt | -1%
CC(=O)n1nc(-c2ccc(C)cc2)nc1NCc1ccco1 | -7% | 1% | -2% | 5µM*
O=C(c1ccc(OCC2CCCO2)cc1)N1CCc2ccccc2C1 (stereo not given) | -22% | -16% | 9% | 11µM*
O=[N+]([O-])c1ccc(O/N=[N+](\[O-])N2CCCCC2)c([N+](=O)[O-])c1 | nt | nt | nt | 6%
O=C(COc1ccccc1C(=O)Nc1ccccc1)NCCCCc1ccccc1 | nt | nt | nt | 0%
O=C(Nc1cccc(O)c1)c1cc(-c2ccccc2Cl)on1 | -14% | 2% | nt | 7%
Cc1ccccc1OCC(=O)Nc1ccc2c(c1)Cc1ccccc1-2 | -11% | -3% | nt | ?
CC(=O)Nc1cccc(NC(=O)c2ccc([N+](=O)[O-])cc2Cl)c1 | 4% | 9% | -5% | 0%
CSc1nsc(NC(=O)OCc2ccc(Cl)cc2)n1 | -3% | 7% | nt | -2%
Cc1ccc(O)c(NC(=O)CCC2CCCCC2)c1 | ? | 12% | 14% | 4µM*
CN(C(=O)CSc1ncnc2sccc12)C1CCCCC1 | nt | -19% | nt | 4µM*
CCOC(=O)c1ccc(OS(=O)(=O)c2ccccc2)c(OC)c1 | -6% | 2% | 11% | 5.6µM*

Bioassay records deposited in PubChem by National Center for Advancing Translational Sciences (NCATS).
